Measurements from PubChem BioAssay (NCATS).
Activity calls are given as the source filed them. The call rests on the fitted dose curve; in most records, active means well fitted curve in the direction sought with a large enough effect; inconclusive means small, poorly fitted or top-dose-only effect, or another doubt; inactive means no such curve, though single readings can be large or run the other way.

assay: Cellular Toxicity (caspase-3) HUV-EC-C (AID 656); conditions: HUV-EC-C cells, caspase-3 activation (apoptosis), vehicle = 0, 100 µM tamoxifen = 100%; series mostly up to 92.2 µM
Description: NIH Chemical Genomics Center [NCGC]
NIH Molecular Libraries Screening Centers Network [MLSCN]
National Institutes of Environmental Health Sciences [NIEHS]
National Toxicology Program [NTP]
We have developed a 1536-well cell-based assay for quantitative high throughput screening (qHTS) against a number of cell lines to determine in vitro caspase 3/7 of small molecules. This particular assay uses the HUV-EC-C cell line which is derived from normal human vascular endothelial cells.
NCGC Assay Protocol Summary:
The Caspase-Glo 3/7 assay (Promega) is a homogeneous method to measure caspase-3 and caspase-7 activities in cultured cells. The quantitation of caspase 3/7 activity is based on the cleavage of a peptide-aminoluciferin substrate. After caspase cleaves the substrate the free aminoluciferin is liberated and serves as the substrate of luciferase, which generates the light. The luminescent signal is proportional to amount of caspase 3/7 activity present.
Using the Caspase-Glo 3/7 assay, the amount of caspase 3/7 activity was measured in the HUV-EC-C cell line with complete culture medium following compound treatment for 16 hours. The assay was performed in opaque white 1536-well plates. In the screen, tamoxifen and doxorubicin were used as positive controls. Library compounds were measured for their ability to cause the activation of caspase 3/7 in the cell line, as reflected by an increase in luminescence signal, in a concentration-dependent manner. Data were normalized to the controls for basal activity (DMSO only) and 100% stimulation (100 uM tamoxifen). AC50 values were determined from concentration-response data modeled with the standard Hill equation.
qHTS protocol for caspase 3/7 assay in HUV-EC-C cell line
[Step] [Parameter] [Value] [Description]
1. Reagent; 5 uL; 1000 HUV-EC-C cells/well
2. Time; 5 hr; 37 °C incubation
4. Controls; 23 nL; Tamoxifen 0.23 uM to 100 uM & doxorubicin 7.0 pM to 100 uM
5. Time; 16 hr; 37 °C incubation
6. Reagent; 5 uL; Caspase-Glo 3/7 reagent
7. Time; 20 min; Room Temperature
8. Detection; Luminescence; Viewlux plate reader
Keywords: caspase 3/7, apoptosis, HUV-EC-C cell line, luminescence, NTPHTS, NTPHTS_NCGC, NIEHS, EPA, DSSTox, MLSMR, MLSCN, NIH Roadmap, qHTS, NCGC

Compound	outcome
CCOC(C)=O	inactive
CC(C)=O	inactive
CCOc1ccc2c(c1)C(C)=CC(C)(C)N2	inactive
O=C(O)CCC(=O)C(=O)O	inactive
CC1=C2[C@@H]([C@H](C)CC[C@H]2/C=C(\C)C(=O)O)[C@H](O)C1	inactive
CCCCC/C=C\C/C=C\CCCCCCCC(=O)O	inactive
Nc1ccn([C@H]2CS[C@@H](CO)O2)c(=O)n1	inactive
CCCCCCCC(=O)O	inactive
O=S(=O)(O)O	inactive
CC1=C(/C=C/C(C)=C/C=C/C(C)=C/CO)C(C)(C)CCC1	inactive
O=CCCCC=O	inactive
Cc1ccccc1	inactive
CC(O)CO (stereo not given)	inactive
CCCCCCCC/C=C\CCCCCCCC(=O)O	inactive
IC(I)I	inactive
